This is an account of results in PubChem BioAssay AID382 (SGCOxCompounds, 2006).

Structures are written as SMILES. Calls of active or inactive are those of the source. The rule behind the calls is not given here.

The target in this assay is Dual specificity protein kinase CLK1 (Homo sapiens) (UniProt P49759). Briefly: CLK1 binders by thermal stabilization, biophysical, recombinant human kinase, DSF (AID 382). To be noted: at 10 µM, protein 2 µM, buffer 10 mM HEPES, NaCl 150 mM, active compounds read high.
Sequence of Dual specificity protein kinase CLK1 (Homo sapiens) (P49759 whole entry, looked up): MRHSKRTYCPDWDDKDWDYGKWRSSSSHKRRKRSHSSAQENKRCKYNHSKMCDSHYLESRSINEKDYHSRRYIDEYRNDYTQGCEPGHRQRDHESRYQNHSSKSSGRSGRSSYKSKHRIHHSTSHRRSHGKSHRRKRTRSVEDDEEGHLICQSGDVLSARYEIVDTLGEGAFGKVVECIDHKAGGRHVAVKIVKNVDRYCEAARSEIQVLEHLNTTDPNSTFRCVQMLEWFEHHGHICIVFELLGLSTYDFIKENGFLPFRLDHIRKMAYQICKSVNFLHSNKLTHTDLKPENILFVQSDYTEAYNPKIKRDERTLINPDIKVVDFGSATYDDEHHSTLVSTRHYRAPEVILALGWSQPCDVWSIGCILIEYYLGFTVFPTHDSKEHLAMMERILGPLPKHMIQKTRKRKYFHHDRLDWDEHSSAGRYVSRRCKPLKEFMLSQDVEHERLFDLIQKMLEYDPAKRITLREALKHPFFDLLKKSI
As for `COc1ccc2c(c1)/C(=C/c1cnc[nH]1)C(=O)N2`, the Tm shift is 3.63 Celsius (active). To `O=C1NC(=O)c2c1c1c3ccccc3n3c1c1c2c2ccccc2n1[C@@H]1CCC3O1` belongs 6.44 Celsius (active); to `O=C1Nc2ccccc2/C1=C\c1cnc[nH]1`, 3.76 Celsius (active).

Turning to `CCn1cnc2c(Nc3cccc(Cl)c3)nc(N[C@@H]3CCCC[C@@H]3N)nc21`, the Tm shift was 6.54 Celsius (active).
